Experimental data reported in PubChem BioAssay (NCATS).
Results filed as inconclusive are left out. Active and inactive are the calls of the source. Unless noted, the call rests on the fitted dose curve; in most records, active means well fitted curve in the direction sought with a large enough effect; inconclusive means small, poorly fitted or top-dose-only effect, or another doubt; inactive means no such curve, though single readings can be large; an effect the other way counts as inactive or inconclusive.

Columns and labels:
[1] = qHTS for Inhibitors of Plasmodium falciparum (DD2) proliferation (AID 504314);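 further: parasite DNA measured by SYBR Green fluorescence after red cell lysis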; conditions: P. falciparum Dd2 in erythrocytes, SYBR Green growth, 72 h; series mostly up to 6.11 µM
Summary of the method: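 Parasite proliferation measured as SYBR Green signal from Plasmodium DNA, mature erythrocytes lacking DNA. 72 h incubation, 37C; activity scaled between vehicle and 0.29 uM artemisinin, with correction from vehicle-only plates.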

[2] = qHTS for Inhibitors of Plasmodium falciparum (GB4) proliferation (AID 504315); further: nearly all actives have a fitted effect of over 50% in size; conditions: P. falciparum GB4 in erythrocytes, SYBR Green DNA, 72 h; series mostly up to 6.7 µM
Summary of the method: (§1)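 Parasite growth measured as SYBR Green DNA fluorescence (ex 485, em 535 nm) after overnight lysis following 72 h culture at 37 °C, 0.3% parasitemia, 2.5% hematocrit. Values normalized against DMSO and 0.29 uM artemisinin controls, with plate-stack correction.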

[3] = qHTS for Inhibitors of Plasmodium falciparum (7G8) proliferation (AID 504316); further: nearly all actives have a fitted effect of over 65% in size; conditions: P. falciparum 7G8 in erythrocytes, SYBR Green DNA, 72 h; series mostly up to 6.7 µM
Summary of the method: as §1

[4] = qHTS for Inhibitors of Plasmodium falciparum (HB3) proliferation (AID 504318); further: nearly all actives have a fitted effect of over 60% in size; conditions: P. falciparum HB3 in erythrocytes, SYBR Green DNA, 72 h; series mostly up to 7.21 µM
Summary of the method: as §1

[5] = qHTS for Inhibitors of Plasmodium falciparum (CP250) proliferation (AID 504320); conditions: P. falciparum CP250 in erythrocytes, SYBR Green DNA, 72 h; series mostly up to 6.7 µM
Summary of the method: as §1

[6] = molecular target: Atrial natriuretic peptide receptor 1 (Homo sapiens) (UniProt P16066); test: Natriuretic polypeptide receptor (hNpr1) antagonism - Pilot CMLD screen (AID 1347052; calls by dose curve;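 further: HEK293 cells with hNpr1 stimulated by hNppA peptide at 0.1 nM; cGMP level read as GloSensor luciferase luminescence after agonist stimulation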); conditions: HEK293 hNpr1 GloSensor cGMP luminescence, ANP-stimulated; series mostly up to 9.22 µM

Measured: Potency

Chain of Atrial natriuretic peptide receptor 1 (Homo sapiens) (P16066 whole entry, looked up): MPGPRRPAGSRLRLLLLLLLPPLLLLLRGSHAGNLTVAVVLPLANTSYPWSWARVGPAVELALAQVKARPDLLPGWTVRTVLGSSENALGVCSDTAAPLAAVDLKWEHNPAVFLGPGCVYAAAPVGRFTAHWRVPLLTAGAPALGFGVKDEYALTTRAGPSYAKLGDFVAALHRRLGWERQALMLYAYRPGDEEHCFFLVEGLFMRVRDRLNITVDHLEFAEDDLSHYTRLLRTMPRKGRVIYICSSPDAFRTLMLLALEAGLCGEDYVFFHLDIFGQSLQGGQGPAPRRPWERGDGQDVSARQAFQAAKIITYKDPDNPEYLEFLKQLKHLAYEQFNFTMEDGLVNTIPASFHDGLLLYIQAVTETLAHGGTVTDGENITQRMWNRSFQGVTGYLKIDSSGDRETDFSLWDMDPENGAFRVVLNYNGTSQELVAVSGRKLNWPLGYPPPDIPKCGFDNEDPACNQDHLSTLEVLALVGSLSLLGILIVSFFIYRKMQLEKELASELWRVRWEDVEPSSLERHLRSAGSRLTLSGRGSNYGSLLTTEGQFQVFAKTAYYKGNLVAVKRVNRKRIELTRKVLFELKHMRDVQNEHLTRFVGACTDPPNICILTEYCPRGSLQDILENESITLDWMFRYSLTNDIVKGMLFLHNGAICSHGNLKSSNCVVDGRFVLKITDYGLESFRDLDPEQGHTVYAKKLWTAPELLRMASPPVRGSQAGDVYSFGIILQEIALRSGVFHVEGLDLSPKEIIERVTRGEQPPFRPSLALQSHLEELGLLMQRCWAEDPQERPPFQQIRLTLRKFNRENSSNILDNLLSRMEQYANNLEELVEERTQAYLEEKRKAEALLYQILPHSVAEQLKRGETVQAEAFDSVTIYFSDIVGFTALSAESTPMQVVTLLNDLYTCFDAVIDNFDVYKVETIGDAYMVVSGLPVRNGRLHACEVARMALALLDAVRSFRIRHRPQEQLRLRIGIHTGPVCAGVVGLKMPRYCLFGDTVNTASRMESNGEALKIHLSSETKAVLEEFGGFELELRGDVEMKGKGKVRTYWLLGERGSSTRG

C=CCOC(=O)NC(CC(=Nc1ccc(OC)cc1)C(=O)OC)c1ccccc1 (stereo unspecified)
inactive: all assays above

COC(=O)CCCC1=CC2=C(c3ccccc3)C(=O)C(C)(OC(=O)C3CCCC3)C(=O)C2=CN1c1ccccc1 (stereo unspecified)
inactive: all assays above

C=CC1(O)C(OC)=CC2C(=O)C1C(c1ccccc1)C2C (stereo unspecified)
inactive: all assays above

COC(=O)C12C[C@H](C)C3C(C)C(c4ccccc4C31)N2C(=O)C(F)(F)F (stereo partly specified)
inactive: all assays above

COC(=O)[C@@H](NC(=O)O[C@@H]1C(=O)c2cc(Br)ccc2O[C@H]1c1cccc(OC)c1)C(C)C
inactive: all assays above

C=CCN1c2ccccc2[C@]23C[C@@H](C(=O)OC)N(C(=O)Nc4ccccc4F)C2=NC(C(=O)OC)=C(C(=O)OC)[C@H]13
inactive: all assays above

Cc1cccc(C)c1Nc1oc(-c2ccccc2)nc1-c1ccccc1
inactive: all assays above

COC(=O)C1=C(C)N(Cc2ccccc2)C(=NCc2ccc(OC)cc2)NC1c1ccccc1 (stereo unspecified)
inactive: all assays above

O=C1CCC=C1C(O)c1ccccc1 (stereo unspecified)
inactive: all assays above

C=CCOC(=O)N[C@@H](c1coc2ccccc2c1=O)[C@@H](C)C=CCC(=O)OC
inactive: all assays above

CCN1C(=O)[C@@H]2[C@H]3[C@H](O)[C@H](O)CC(=NO[C@H](C)c4cn([C@H](CO)Cc5ccccc5)nn4)[C@@H]3CC[C@H]2C1=O
inactive: all assays above

COC(=O)C1=C(C(=O)OC)[C@@H]2N(C)c3ccccc3[C@@]23C[C@@H](C(=O)OC)N(C(=O)Nc2cccc(C#N)c2)C3=N1
inactive: all assays above

CC(=O)OC[C@H]1O[C@H](CCON=C[C@@H](C)[C@H](OCc2ccccc2)C(C)C)C=C[C@@H]1OC(C)=O
inactive: all assays above

CC(C)[C@@H](OCc1ccccc1)[C@H](C)C=NO[C@H](C)c1cn([C@H](CO)Cc2ccccc2)nn1
inactive: all assays above

C=CCN1c2ccccc2[C@]23C[C@@H](C(=O)OC)N(C(=O)OCC)C2=NC(C(=O)OC)=C(C(=O)OC)[C@H]13
inactive: all assays above

C=CC[C@@H]1C=C[C@H](ON=C[C@@H](C)[C@H](OCc2ccccc2)C(C)C)[C@H](CO)O1
inactive: all assays above
